The supplement of paper PMC9135407
Several values for one entry are separate records, joined by “and”; a condition that tells them apart may be missing. Equal values may be shown once. Where a name gives a salt, the structure may show the parent alone. Hit rate of the full screen: of about 5,800 compounds, about 620 (11%) showed activity.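 Rule for the calls: active = score above a cut-off or among the top three wells of a plate; in these data no inactive exceeds 0.85.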 The sample as a whole holds a higher share of actives than the screen did.

System: primary human hepatic stellate cells (donor 1)
Experiment: scaled lipid accumulation score (0 = DMSO-like, 1 = nortriptyline-like); higher = stronger HSC inactivation (lipid re-accumulation), active = hit call of the paper
Details: 48 h
[1] = library stock concentration: 1 mM
[2] = library stock concentration: 3.33 mM
[3] = library stock concentration: 10 mM
[4] = library stock concentration: 9 mM
[5] = library stock concentration: 80 uM
[6] = library stock concentration: 400 uM
[7] = library stock concentration: 2 mM

CCCCC[C@H]1C=C[C@@H]2[C@@H](CC=CCCCC(=O)O1)[C@@H](O)C[C@H]2O [Prostaglandin F2.alpha. 1,15-lactone]
scaled lipid accumulation score [1]: ≤ 0 (inactive)

CCCCC/C=C/C=C1/C=CC(=O)[C@@H]1CCCCCCC(=O)O [15-deoxy-.DELTA.12,14-Prostaglandin A1]
scaled lipid accumulation score [1]: ≤ 0 (inactive)

CC(C)C[C@H](NC(=O)CNC(=O)c1cc(Cl)ccc1Cl)B1OC(=O)CC(CC(=O)O)(C(=O)O)O1 (stereo partly specified)
scaled lipid accumulation score [2]: ≤ 0 (inactive)
scaled lipid accumulation score [3]: 0.118 (inactive)

OCC1OC(n2cnc3c(NC4CCCCC4)ncnc32)C(O)C1O (stereo unspecified) [N6-Cyclohexyladenosine]
scaled lipid accumulation score [3]: 0.037 (inactive)

Cc1cccc(CCN2CCC(C(=O)c3ccc(NS(C)(=O)=O)cc3)CC2)n1 [E-4031 dihydrochloride]
scaled lipid accumulation score [3]: ≤ 0 (inactive)

Cc1cccc(CCN2CCC(C(=O)c3ccc(NS(C)(=O)=O)cc3)CC2)n1
scaled lipid accumulation score (library stock concentration: 9.9 mM): 0.011 (inactive)

Fc1ccc(Cl)cc1-c1nc(Nc2ccncc2)c2nccnc2n1
scaled lipid accumulation score [3]: ≤ -0.001 (inactive)

O=C1c2ccccc2C(=O)C1c1ccccc1 [Phenindione]
scaled lipid accumulation score: ≤ 0 (inactive)
scaled lipid accumulation score [2]: ≤ 0 (inactive)
scaled lipid accumulation score [4]: 0.014 (inactive)
scaled lipid accumulation score [3]: ≤ 0 (inactive)

O=C1C=CC(=O)C2=C1C1c3ccccc3C2c2ccccc21
scaled lipid accumulation score [3]: 0.953 (active)

CCCCCC(O)C=CC1C2CC(CO2)C1CCCCCCC(=O)O (stereo not drawn) [9,11-methane-epoxy Prostaglandin F1.alpha.]
scaled lipid accumulation score [1]: 0.048 (inactive)

O=C(NC1CCN(CCCCC2(C(=O)NCC(F)(F)F)c3ccccc3-c3ccccc32)CC1)c1ccccc1-c1ccc(C(F)(F)F)cc1 [Lomitapide] [listing 1 of 2 here]
scaled lipid accumulation score [2]: 1.05 (active)

O=C(Nc1ccc2c(c1)CCN(Cc1ncn[nH]1)C2)c1ccccc1-c1ccc(C(F)(F)F)cc1
scaled lipid accumulation score [3]: ≤ 0 (inactive)

O=C(NC1CCN(CCCCC2(C(=O)NCC(F)(F)F)c3ccccc3-c3ccccc32)CC1)c1ccccc1-c1ccc(C(F)(F)F)cc1 [Lomitapide] [listing 2 of 2 here]
scaled lipid accumulation score [3]: ≤ 0 (inactive)

N[C@@H]1CCCN(c2c(/C=C3\SC(=O)NC3=O)cccc2-c2ccccc2)C1
scaled lipid accumulation score [5]: ≤ 0 (inactive)
scaled lipid accumulation score [6]: ≤ 0 (inactive)
scaled lipid accumulation score [7]: 0.016 (inactive)
scaled lipid accumulation score [2]: 0.072 (inactive)
scaled lipid accumulation score [3]: 0.072 (inactive) and 0.486 (inactive)

CC(C)(C)c1cc(O)c(C(C)(C)C)cc1O [2,5-Ditertbutylhydroquinone]
scaled lipid accumulation score (library stock concentration: 22.5 mM): 0.463 (inactive)

O=C(O)/C=C\C(=O)O.O=C(O)/C=C\C(=O)O.c1cc(CN2CCCCC2)cc(OCCCNc2nc3ccccc3s2)c1 [Zolantidine dimaleate]
scaled lipid accumulation score [3]: 1.5 (active)

O=C(O)/C=C\C(=O)O.O=C(O)/C=C\C(=O)O.c1cc(CN2CCCCC2)cc(OCCCNc2nc3ccccc3s2)c1
scaled lipid accumulation score [3]: 1.03 (active)

O=C(O)Cc1cccc(OCCCN(Cc2cccc(C(F)(F)F)c2Cl)CC(c2ccccc2)c2ccccc2)c1
scaled lipid accumulation score [2]: ≤ 0 (inactive)
scaled lipid accumulation score [3]: 0.181 (inactive)

CC(=O)OCC(=O)NCCCOc1cccc(CN2CCCCC2)c1
scaled lipid accumulation score [3]: ≤ 0 (inactive)

CC(=O)OCC(=O)NCCCOc1cccc(CN2CCCCC2)c1 [Roxatidine acetate HCl]
scaled lipid accumulation score (library stock concentration: 5.7 mM): ≤ 0 (inactive)

c1ccc2sc(N3CCN(Cc4ccc5c(c4)OCO5)CC3)nc2c1 [2-[1-(4-Piperonyl)piperazinyl]benzothiazole]
scaled lipid accumulation score [3]: ≤ 0 (inactive)

CC(=O)OCC(=O)NCCCOc1cccc(CN2CCCCC2)c1 [Roxatidine Acetate HCl]
scaled lipid accumulation score: 0.032 (inactive)
scaled lipid accumulation score [2]: ≤ 0 (inactive)
scaled lipid accumulation score [3]: ≤ 0 (inactive)

O=C(O)Cc1cccc(OCCCN(Cc2cccc(C(F)(F)F)c2Cl)CC(c2ccccc2)c2ccccc2)c1 [GW 3965 hydrochloride]
scaled lipid accumulation score [3]: ≤ -0.001 (inactive)

CCCCCCCCCCCCCCCCCC(=O)N[C@H]1CCOC1=O [N-octadecanoyl-L-Homoserine lactone]
scaled lipid accumulation score [1]: ≤ 0 (inactive)

CCCCN1C[C@H](O)[C@@H](O)[C@H](O)[C@H]1CO [Miglustat]
scaled lipid accumulation score (library stock concentration: 9.1 mM): ≤ 0 (inactive)

Nc1nc(Nc2ccccc2)nc2c1ncn2[C@@H]1O[C@H](CO)[C@@H](O)[C@H]1O
scaled lipid accumulation score [3]: ≤ 0 (inactive)

Cc1ccc(NC(=O)c2ccc(CN3CCN(C)CC3)cc2)cc1Nc1nccc(-c2cccnc2)n1 [Imatinib Mesylate (STI571)]
scaled lipid accumulation score [2]: 0.259 (inactive)

Cc1ccc(NC(=O)c2ccc(CN3CCN(C)CC3)cc2)cc1Nc1nccc(-c2cccnc2)n1
scaled lipid accumulation score [6]: 0.022 (inactive)
scaled lipid accumulation score [7]: ≤ -0.005 (inactive)
scaled lipid accumulation score [3]: 0.628 (inactive)

CS(=O)(=O)O.Cc1ccc(NC(=O)c2ccc(CN3CCN(C)CC3)cc2)cc1Nc1nccc(-c2cccnc2)n1 [Imatinib]
scaled lipid accumulation score [3]: 0.969 (active)

Cc1ccc(NC(=O)c2ccc(CN3CCN(C)CC3)cc2)cc1Nc1nccc(-c2cccnc2)n1 [Imatinib (STI571)] [listing 1 of 2 here]
scaled lipid accumulation score [2]: 0.133 (inactive)

Cc1ccc(NC(=O)c2ccc(CN3CCN(C)CC3)cc2)cc1Nc1nccc(-c2cccnc2)n1 [Imatinib]
scaled lipid accumulation score [5]: ≤ 0 (inactive)
scaled lipid accumulation score [6]: ≤ 0 (inactive)
scaled lipid accumulation score [7]: 0.049 (inactive)

Cc1ccc(NC(=O)c2ccc(CN3CCN(C)CC3)cc2)cc1Nc1nccc(-c2cccnc2)n1 [Imatinib (STI571)] [listing 2 of 2 here]
scaled lipid accumulation score [3]: 0.92 (active)

Cc1cc(-c2ccc(CC(=O)Nc3ccc(-c4cccnc4)cc3)cc2)ccn1
scaled lipid accumulation score [2]: 0.089 (inactive)
scaled lipid accumulation score [3]: 0.262 (inactive)

CS(=O)(=O)O.Cc1ccc(NC(=O)c2ccc(CN3CCN(C)CC3)cc2)cc1Nc1nccc(-c2cccnc2)n1 [Imatinib Mesylate (STI571)]
scaled lipid accumulation score [3]: 1.1 (active)

CS(=O)(=O)O.Cc1ccc(NC(=O)c2ccc(CN3CCN(C)CC3)cc2)cc1Nc1nccc(-c2cccnc2)n1
scaled lipid accumulation score [3]: 1.08 (active)

CCCCC/C=C\C/C=C\C/C=C\CCCCCCC(=O)O [Dihomo-.gamma.-Linolenic Acid]
scaled lipid accumulation score [1]: 0.003 (inactive)

CCCCC/C=C\C/C=C\C/C=C\CCCCCCC(=O)O [Dihomo-gamma-linolenic acid]
scaled lipid accumulation score [1]: ≤ -0.021 (inactive)

CCCCC(CC)COC(=O)CC(C(=O)OCC(CC)CCCC)S(=O)(=O)O (stereo unspecified)
scaled lipid accumulation score [3]: ≤ 0 (inactive)

CCCCC[C@H](O)/C=C/[C@H]1[C@H](O)CC(=O)[C@H]1C/C=C\CCCC(=O)OC(C)C [8-iso Prostaglandin E2 isopropyl ester]
scaled lipid accumulation score [1]: ≤ 0 (inactive)

CC/C=C\C/C=C\C/C=C\C/C=C\C/C=C\C/C=C\CCC(=O)O[C@H](COCCCCCCCCCCCCCCCC)COP(=O)([O-])OCC[N+](C)(C)C [Docosahexaenoyl PAF C-16]
scaled lipid accumulation score [1]: ≤ 0 (inactive)

CC/C=C\C/C=C\C/C=C\C/C=C\C/C=C\CCCC(=O)O[C@H](COCCCCCCCCCCCCCCCC)COP(=O)([O-])OCC[N+](C)(C)C [Eicosapentaenoyl PAF C-16]
scaled lipid accumulation score [1]: ≤ 0 (inactive)

COc1ccc(CCN(C)CCCC(C#N)(c2cc(OC)c(OC)c(OC)c2)C(C)C)cc1OC (stereo unspecified)
scaled lipid accumulation score [3]: 0.616 (inactive)

CCCCC[C@H](O)/C=C/[C@@H]1[C@H]2C[C@@H](CCCCC(=O)O)O[C@H]2C[C@H]1O [6.alpha.-Prostaglandin I1]
scaled lipid accumulation score [1]: 0.002 (inactive)

C=CCc1ccc(O)c(-c2ccc(O)c(CC=C)c2)c1 [Honokiol]
scaled lipid accumulation score [2]: ≤ 0 (inactive)
scaled lipid accumulation score [3]: 0.295 (inactive)

CCCCC[C@@H](O)/C=C/[C@H]1C(=O)C[C@H](O)[C@@H]1CCCCCCCO [Prostaglandin D1 Alcohol]
scaled lipid accumulation score [1]: ≤ 0 (inactive)

CC(=O)CCCCn1cnc2c1c(=O)n(C)c(=O)n2C
scaled lipid accumulation score [3]: ≤ 0 (inactive)

Nc1ncnc2c1C(=O)N(c1ccc([C@H]3CC[C@H](CC(=O)O)CC3)cc1)CCO2
scaled lipid accumulation score [2]: ≤ -0.009 (inactive)
scaled lipid accumulation score [3]: ≤ 0 (inactive)

COc1ccc(CCC(C)NC2CC(C)(C)NC(C)(C)C2)cc1 (stereo unspecified)
scaled lipid accumulation score [3]: 0.998 (active)

COc1ccc(CNCc2cccc3ccccc23)cc1
scaled lipid accumulation score [2]: 0.023 (inactive)
scaled lipid accumulation score [3]: 0.491 (inactive)

CC(/C=C/c1cccc(Oc2ccc(F)cc2)c1)N(O)C(N)=O (stereo unspecified)
scaled lipid accumulation score [3]: 0.544 (inactive) and 0.071 (inactive)

C[C@@H]1C[C@H]2[C@@H]3CCC4=CC(=O)C=C[C@]4(C)[C@@]3(F)[C@@H](O)C[C@]2(C)[C@H]1C(=O)CO
scaled lipid accumulation score [3]: ≤ 0 (inactive)

Cc1cc(C)cc(OCC2CNC(=O)O2)c1 (stereo unspecified) [Metaxalone]
scaled lipid accumulation score [4]: ≤ 0 (inactive)
scaled lipid accumulation score [3]: ≤ -0.023 (inactive)

COc1ccc2nc3cc(Cl)ccc3c(Nc3cc(CN4CCCC4)c(O)c(CN4CCCC4)c3)c2n1
scaled lipid accumulation score [3]: 0.065 (inactive)

N=C(N)NC(=N)N1CCOCC1
scaled lipid accumulation score [3]: ≤ 0 (inactive)

N=C(N)NC(=N)N1CCOCC1 [Moroxydine HCl]
scaled lipid accumulation score [2]: 0.051 (inactive)
scaled lipid accumulation score (library stock concentration: 9.6 mM): ≤ -0.006 (inactive)
scaled lipid accumulation score [3]: ≤ 0 (inactive)

CCN(CC)CCCCNc1ncc2cc(-c3c(Cl)cccc3Cl)c(NC(=O)NC(C)(C)C)nc2n1 [listing 1 of 2 here]
scaled lipid accumulation score [3]: 0.999 (active)

CCN(CC)CCCCNc1ncc2cc(-c3c(Cl)cccc3Cl)c(NC(=O)NC(C)(C)C)nc2n1 [listing 2 of 2 here]
scaled lipid accumulation score [3]: 1.41 (active)

CSc1cccc(Nc2ncc3cc(-c4c(Cl)cccc4Cl)c(=O)n(C)c3n2)c1
scaled lipid accumulation score [2]: 0.68 (inactive)
scaled lipid accumulation score [3]: 0.591 (inactive)

CCN(CC)CCOc1ccc(Nc2ncc3cc(-c4c(Cl)cccc4Cl)c(=O)n(C)c3n2)cc1
scaled lipid accumulation score [3]: 0.416 (inactive)

COc1c(C=O)c(O)cc2c1C(=O)c1ccccc1C2=O [Damnacanthal]
scaled lipid accumulation score (library stock concentration: 17.7 mM): ≤ -0.011 (inactive)

Nc1nc(=O)c2c([nH]1)NC[C@@H](CNc1ccc(C(=O)N[C@@H](CCC(=O)O)C(=O)O)cc1)N2C=O [Folinic acid calcium salt]
scaled lipid accumulation score: ≤ 0 (inactive)

O=C(c1ccc(C=Cc2n[nH]c3ccccc23)cc1)N1CCNCC1
scaled lipid accumulation score [3]: 1.27 (active)

CCC(=O)N1CCN(C(=O)c2ccccc2)CC1
scaled lipid accumulation score [3]: 0.027 (inactive)

O=C(c1ccc(/C=C/c2n[nH]c3ccccc23)cc1)N1CCNCC1
scaled lipid accumulation score [5]: ≤ -0.016 (inactive)
scaled lipid accumulation score [6]: ≤ -0.016 (inactive)
scaled lipid accumulation score [7]: ≤ -0.016 (inactive)
scaled lipid accumulation score [2]: 0.101 (inactive)
scaled lipid accumulation score [3]: 0.67 (inactive)
